Assay results reported in PubChem BioAssay (NCATS).
Results filed as inconclusive are left out. Entries that show only a call come without a potency. Active and inactive are the calls of the source. Calls come from the whole dose curve; as a rule, active = well fitted curve in the direction sought with a large enough effect; inconclusive = small, poorly fitted or top-dose-only effect, or another doubt; inactive = no such curve, though single readings can be large; an effect the other way counts as inactive or inconclusive.

Columns and labels:
[1] = biological target: N-terminal Xaa-Pro-Lys N-methyltransferase 1 (Homo sapiens) (UniProt Q9BV86); assay: qHTS Assay for Inhibitors of N-terminal methyltransferase 1 (NTMT1): LOPAC validation of the NTMT1 SAHH-coupled ThioGlo3 Assay (AID 1347143); conditions: recombinant NTMT1, SAHH-coupled ThioGlo3 fluorescence; series mostly up to 114 µM;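 note: SAH from peptide methylation measured as thiol fluorescence via SAHH coupling and ThioGlo3; nearly all actives have a fitted effect of over 70% in size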; note: potency is the fitted concentration of half-maximal effect
Chain of N-terminal Xaa-Pro-Lys N-methyltransferase 1 (Homo sapiens) (Q9BV86 whole entry, looked up): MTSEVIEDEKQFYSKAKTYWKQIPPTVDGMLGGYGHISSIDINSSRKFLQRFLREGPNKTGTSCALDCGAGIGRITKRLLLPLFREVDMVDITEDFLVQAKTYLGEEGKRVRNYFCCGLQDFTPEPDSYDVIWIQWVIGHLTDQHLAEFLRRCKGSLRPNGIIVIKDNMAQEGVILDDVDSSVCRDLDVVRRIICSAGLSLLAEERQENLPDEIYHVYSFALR
In short: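 Recombinant human NTMT1 (125nM) was pre-incubated 1 min at room temperature with compounds over a concentration range, then a mix of 100uM SAM, 10uM SAHH and 15uM ThioGlo3 (concentrations in added reagent) was added. ThioGlo3 fluorescence (ex 340/em 450nm) after 30 min was normalized to the initial reading.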

[2] = system: Zika virus NS2B-NS3 protease (unlinked); assay: Optimization of GU AMC qHTS for Zika virus inhibitors: Unlinked NS2B-NS3 protease assay (AID 1347151); conditions: recombinant ZIKV NS2B-NS3 protease, fluorogenic AMC substrate; series mostly up to 52.5 µM; note: nearly all actives have a fitted effect of over 80% in size; note: potency is the fitted concentration of half-maximal effect
In short: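 Unlinked protease (25 nM final); buffer 10 mM Tris-HCl pH 8.0 + 0.01% Tween 20; AMC substrate; 15 min RT, dark; Δfluorescence normalized to no-inhibitor/no-enzyme controls; 4-parameter Hill fit.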

[3] = system: Zika virus NS2B-NS3 protease (linked construct); assay: Confirmatory screen NINDS AMC qHTS for Zika virus inhibitors (AID 1347152); conditions: Purified linked NS2B-NS3, AMC substrate fluorescence; series mostly up to 56.6 µM;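 note: AMC fluorescence gain from cleaved Bz-Nle-KRR-AMC substrate over 15 min; top concentration of the series differs between compounds; nearly all actives have a fitted effect of over 70% in size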
In short: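 Enzyme (1 nM, linked construct) was preincubated with compound for 15 minutes at room temperature in 10 mM Tris-HCl pH 8.0 with 0.01% Tween 20. Bz-Nle-Lys-Arg-Arg-AMC was then added to 10 microM, and AMC fluorescence was recorded immediately and after 15 minutes.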

**Q.** Which Potency [1] does the source give for `CN(C)CC[C@@H](c1ccc(Br)cc1)c1ccccn1` here?
**A.** inactive

**Q.** What about the Potency [2] of the same compound?
**A.** inactive

**Q.** With `Cc1ccc(/C(=C\CN2CCCC2)c2ccccn2)cc1` as the compound, how does the Potency [1] read?
**A.** inactive

**Q.** What about the Potency [2] of the same compound?
**A.** inactive

**Q.** With `CN1CCN(C2=Nc3ccccc3Oc3ccc(Cl)cc32)CC1` as the compound, how does the Potency [1] read?
**A.** inactive

**Q.** And the Potency [2]?
**A.** inactive

**Q.** What does the source list for `O=C1NCN(c2ccccc2)C12CCN(CCCC(c1ccc(F)cc1)c1ccc(F)cc1)CC2`?
**A.** Potency [1]: inactive; Potency [2]: inactive

**Q.** `COCCCC/C(=N\OCCN)c1ccc(C(F)(F)F)cc1` was tested. Which Potency [1] did it give?
**A.** inactive

**Q.** And the Potency [2]?
**A.** inactive

**Q.** With `Cc1nc2c([nH]1)c(=O)n(C)c(=O)n2Cc1ccco1` as the compound, how does the Potency [1] read?
**A.** inactive

**Q.** What about the Potency [2] of the same compound?
**A.** inactive

**Q.** Which results are given for `COCCc1ccc(OCC(O)CNC(C)C)cc1` (stereo not drawn)?
**A.** Potency [1]: inactive; Potency [2]: inactive

**Q.** `CCCNC(C)C(=O)Nc1ccccc1C` (stereo not drawn) was tested. Which Potency [1] did it give?
**A.** inactive

**Q.** And the Potency [2]?
**A.** inactive

**Q.** With `CC(C(=O)O)c1ccc(CC2CCCC2=O)cc1` (stereo not drawn) as the compound, how does the Potency [1] read?
**A.** inactive

**Q.** What about the Potency [2] of the same compound?
**A.** inactive

**Q.** With `CC(C)NNC(=O)c1ccncc1` as the compound, how does the Potency [1] read?
**A.** inactive

**Q.** What about the Potency [2] of the same compound?
**A.** inactive

**Q.** Which Potency [1] does the source give for `COc1cc(C(=O)OCCCN2CCCN(CCCOC(=O)c3cc(OC)c(OC)c(OC)c3)CC2)cc(OC)c1OC` here?
**A.** inactive

**Q.** And the Potency [2]?
**A.** inactive

**Q.** What does the source list for `C[C@H](CS)C(=O)N1CCC[C@H]1C(=O)O`?
**A.** Potency [1]: inactive; Potency [2]: inactive

**Q.** How did the Potency [1] turn out when `CNC1(C)C2CCC(C2)C1(C)C` (stereo not drawn) was run?
**A.** inactive

**Q.** What about the Potency [2] of the same compound?
**A.** inactive

**Q.** What does the source list for `Brc1c(NC2=NCCN2)ccc2nccnc12`?
**A.** Potency [1]: 50.1 µM (active); Potency [2]: inactive

**Q.** How did the Potency [1] turn out when `CCN(Cc1ccncc1)C(=O)C(CO)c1ccccc1` (stereo not drawn) was run?
**A.** inactive

**Q.** And the Potency [2]?
**A.** inactive

**Q.** Which results are given for `COC(=O)C1=C(C)NC(C)=C(C(=O)OCCN(C)Cc2ccccc2)C1c1cccc([N+](=O)[O-])c1` (stereo not drawn)?
**A.** Potency [1]: inactive; Potency [2]: inactive

**Q.** With `CN(C(=O)CCCOc1ccc2[nH]c(=O)ccc2c1)C1CCCCC1` as the compound, how does the Potency [1] read?
**A.** 79.4 µM (active)

**Q.** And the Potency [2]?
**A.** 26.7 µM (active)

**Q.** Which results are given for `CC(=O)OC(C)C[N+](C)(C)C` (stereo not drawn)?
**A.** Potency [1]: inactive; Potency [2]: inactive

**Q.** What does the source list for `CC(N=C(NC#N)Nc1ccncc1)C(C)(C)C` (stereo not drawn)?
**A.** Potency [1]: inactive; Potency [2]: inactive

**Q.** Which Potency [1] does the source give for `NS(=O)(=O)c1cc2c(cc1Cl)NC(C1CC3C=CC1C3)NS2(=O)=O` (stereo not drawn) here?
**A.** inactive

**Q.** And the Potency [2]?
**A.** inactive

**Q.** For `COc1ccc(CCN(C)CCCC(C#N)(c2cc(OC)c(OC)c(OC)c2)C(C)C)cc1OC` (stereo not drawn), which Potency [1] is on record?
**A.** inactive

**Q.** What about the Potency [2] of the same compound?
**A.** inactive

**Q.** `CNCCC(Oc1ccccc1OC)c1ccccc1` (stereo not drawn) was tested. Which Potency [1] did it give?
**A.** inactive

**Q.** What about the Potency [2] of the same compound?
**A.** inactive

**Q.** `CCC(=O)c1ccc2c(c1)N(CCCN(C)C)c1ccccc1S2` was tested. Which Potency [1] did it give?
**A.** 39.8 µM (active)

**Q.** What about the Potency [2] of the same compound?
**A.** inactive

**Q.** With `CCCCNC(=O)NS(=O)(=O)c1ccc(C)cc1` as the compound, how does the Potency [1] read?
**A.** inactive

**Q.** And the Potency [2]?
**A.** inactive

**Q.** With `COc1ccc([C@@H]2Sc3ccccc3N(CCN(C)C)C(=O)[C@@H]2OC(C)=O)cc1` as the compound, how does the Potency [1] read?
**A.** inactive

**Q.** What about the Potency [2] of the same compound?
**A.** inactive

**Q.** Which Potency [1] does the source give for `CC(C)(C)c1ccc(C(=O)CCCN2CCC(OC(c3ccccc3)c3ccccc3)CC2)cc1` here?
**A.** inactive

**Q.** What about the Potency [2] of the same compound?
**A.** inactive

**Q.** What does the source list for `CN(C)CC/C=C1\c2ccccc2COc2ccccc21`?
**A.** Potency [1]: inactive; Potency [2]: inactive

**Q.** `O=C(O)CN(CCN(CC(=O)O)CC(=O)O)CCN(CC(=O)O)CC(=O)O` was tested. Which Potency [1] did it give?
**A.** inactive

**Q.** What about the Potency [2] of the same compound?
**A.** inactive

**Q.** Which results are given for `CCN1CCc2nc(N)oc2CC1`?
**A.** Potency [1]: 56.2 µM (active); outcome [3]: inactive

**Q.** How did the Potency [1] turn out when `O=C(O)CP(=O)(O)O` was run?
**A.** inactive

**Q.** What about the Potency [2] of the same compound?
**A.** inactive

**Q.** What does the source list for `CO[C@@]1(NC(=O)CSCC#N)C(=O)N2C(C(=O)O)=C(CSc3nnnn3C)CS[C@@H]21`?
**A.** Potency [1]: inactive; Potency [2]: inactive

**Q.** How did the Potency [1] turn out when `Nc1c2c(nc3ccccc13)CCCC2O` (stereo not drawn) was run?
**A.** inactive

**Q.** What about the Potency [2] of the same compound?
**A.** inactive

**Q.** Which results are given for `NC(N)=N/N=C/c1c(Cl)cccc1Cl`?
**A.** Potency [1]: inactive; Potency [2]: inactive

**Q.** What does the source list for `NC/C=C/C(=O)O`?
**A.** Potency [1]: inactive; Potency [2]: inactive

**Q.** Which Potency [1] does the source give for `CN(C)CCN(Cc1cccs1)c1ccccn1` here?
**A.** inactive

**Q.** And the Potency [2]?
**A.** inactive

**Q.** `CC(=O)[C@@]1(O)CC[C@H]2[C@@H]3CCC4=CC(=O)CC[C@]4(C)[C@H]3CC[C@@]21C` was tested. Which Potency [1] did it give?
**A.** inactive

**Q.** And the Potency [2]?
**A.** inactive

**Q.** `NC(N)=NC(=O)Cc1c(Cl)cccc1Cl` was tested. Which Potency [1] did it give?
**A.** inactive

**Q.** What about the Potency [2] of the same compound?
**A.** inactive

**Q.** Which Potency [1] does the source give for `CCCN(CCC)CCc1cccc2c1CC(=O)N2` here?
**A.** inactive

**Q.** What about the Potency [2] of the same compound?
**A.** inactive

**Q.** `C[C@]12CCC(=O)C=C1CC[C@@H]1[C@@H]2C(=O)C[C@@]2(C)[C@H]1CC[C@]2(O)C(=O)CO` was tested. Which Potency [1] did it give?
**A.** inactive

**Q.** And the Potency [2]?
**A.** inactive

**Q.** With `CN(C)C(=O)Oc1cccc([N+](C)(C)C)c1` as the compound, how does the Potency [1] read?
**A.** inactive

**Q.** And the Potency [2]?
**A.** inactive

**Q.** With `CC(C)COCC(CN(Cc1ccccc1)c1ccccc1)N1CCCC1` (stereo not drawn) as the compound, how does the Potency [1] read?
**A.** 50.1 µM (active)

**Q.** What about the Potency [2] of the same compound?
**A.** inactive

**Q.** Which Potency [1] does the source give for `NC(Cc1ccc(Cl)cc1)C(=O)O` (stereo not drawn) here?
**A.** inactive

**Q.** What about the Potency [2] of the same compound?
**A.** inactive

**Q.** For `CCN(CC)CCNC(=O)c1ccc(NC(C)=O)cc1`, which Potency [1] is on record?
**A.** inactive

**Q.** What about the Potency [2] of the same compound?
**A.** inactive

**Q.** Which results are given for `CC1=NS(=O)(=O)c2cc(Cl)ccc2N1`?
**A.** Potency [1]: inactive; Potency [2]: inactive

**Q.** With `c1cc(CN2CCCCC2)cc(OCCCNc2nc3ccccc3s2)c1` as the compound, how does the Potency [1] read?
**A.** 22.4 µM (active)

**Q.** And the Potency [2]?
**A.** inactive

**Q.** What does the source list for `COc1cc(Cc2cnc(N)nc2N)cc(OC)c1OC`?
**A.** Potency [1]: inactive; Potency [2]: inactive

**Q.** How did the Potency [1] turn out when `CN(C)CCCN1c2ccccc2Sc2ccccc21` was run?
**A.** 44.7 µM (active)

**Q.** And the Potency [2]?
**A.** inactive

**Q.** `CC(C)(C)NCC(O)c1cc(O)cc(O)c1` (stereo not drawn) was tested. Which Potency [1] did it give?
**A.** inactive

**Q.** And the Potency [2]?
**A.** inactive

**Q.** Which results are given for `CC(=O)Nc1nnc(S(N)(=O)=O)s1`?
**A.** Potency [1]: inactive; Potency [2]: inactive

**Q.** How did the Potency [1] turn out when `CCOC(=O)C1=C(C)NC(C)=C(C(=O)OC)C1c1cccc(Cl)c1Cl` (stereo not drawn) was run?
**A.** 56.2 µM (active)

**Q.** And the Potency [2]?
**A.** 26.7 µM (active)

**Q.** For `CN(C)CCOC(=O)COc1ccc(Cl)cc1`, which Potency [1] is on record?
**A.** 56.2 µM (active)

**Q.** What about the Potency [2] of the same compound?
**A.** inactive

**Q.** How did the Potency [1] turn out when `CCCCCN(CCCCC)C(=O)C(CCC(=O)O)NC(=O)c1ccc(Cl)c(Cl)c1` (stereo not drawn) was run?
**A.** inactive

**Q.** What about the Potency [2] of the same compound?
**A.** inactive

**Q.** What does the source list for `CC(C)[N+](C)(CCOC(=O)C1c2ccccc2Oc2ccccc21)C(C)C`?
**A.** Potency [1]: inactive; Potency [2]: inactive

**Q.** Which Potency [1] does the source give for `Cc1nc2sccn2c(=O)c1CCN1CCC(=C(c2ccc(F)cc2)c2ccc(F)cc2)CC1` here?
**A.** inactive

**Q.** And the outcome [3]?
**A.** inactive
